A short description of assay [1]: qHTS assay to identify small molecule agonists of the vitamin D receptor (VDR) signaling pathway - cell viability counter screen (AID 743224). Note: series mostly up to about 63 µM; nearly all actives have a fitted effect of over 50% in size. The method in brief: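 Viability is measured in the same wells as the VDR-bla reporter assay: after 16 h compound treatment and 2 h substrate loading, CellTiter-Glo is added and luminescence read 30 min later.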
On the technique in general: qHTS replaces the single test concentration by a dilution series.

The nature of assay [2]: qHTS assay to identify small molecule antagonists of the vitamin D receptor (VDR) signaling pathway - cell viability counter screen (AID 743225). Note: nearly all actives have a fitted effect of over 50% in size. The method in brief:
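Luminescent cell viability (CellTiter-Glo) in VDR-bla HEK 293T cells after 16 h compound exposure at 37C in the presence of 3 nM final 1-alpha,25-dihydroxy vitamin D3.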

Assay [3] in a line: qHTS assay to identify small molecule agonists of the NFkB signaling pathway - cell viability counter screen (AID 1159515; calls by dose curve; note: series mostly up to about 61 µM; nearly all actives have a fitted effect of over 55% in size). In short, it runs like this: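 Multiplexed viability readout: after the 5 hr compound exposure and 1.5 hr FRET substrate step, CellTiter-Glo reagent went into the same NFkB-bla ME-180 wells; ATP luminescence was measured after 30 min at room temperature.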

Assay [4] can be described thus: qHTS assay to identify small molecule agonists of the endoplasmic reticulum stress response signaling pathway - cell viability counter screen (AID 1159517; calls by dose curve; note: series mostly up to about 61 µM; nearly all actives have a fitted effect of over 50% in size). In short, it runs like this:
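Cells, HeLa ESRE-bla; density, 1,500/well; dosing, 5 hr at 37 C, 5% CO2; readout, CellTiter-Glo luminescence after 30 min RT.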

A short description of assay [5]: qHTS assay to identify small molecule antagonists of the retinoid-related orphan receptor gamma (ROR-gamma) signaling pathway - cell viability counter screen (AID 1159520). Note: nearly all actives have a fitted effect of over 50% in size. The method in brief: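 Cytotoxicity was read from cellular ATP (CellTiter-Glo luminescence) after 16 hr at 37 C with 1 uM doxycycline induction. The inducer was added 2 hr after compound transfer to Tet-on ROR gamma CHO cells.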

For assay [6], the target named is Nuclear receptor ROR-gamma (Homo sapiens) (UniProt P51449). In words: qHTS assay to identify small molecule antagonists of the retinoid-related orphan receptor gamma (ROR-gamma) signaling pathway (AID 1159521). In short, it runs like this: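 CHO cells expressing RORγ under a TET-on promoter, luciferase under RORE control. Dox 1 uM final, 16 h; compounds added 2 h prior. Luminescence decrease measured.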

Assay [7] in a line: qHTS assay to identify small molecule agonists of the AP-1 signaling pathway - cell viability counter screen (AID 1159525; calls by dose curve; note: nearly all actives have a fitted effect of over 55% in size). The method in brief:
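Luminescent ATP readout (Cell Titer Glo, 30 min RT), normalised to DMSO and tetra n-octyl ammonium bromide controls. Cells were ME-180 AP-1-bla in 0.5% dialyzed FBS Opti-MEM, with a 5 h, 37 °C compound exposure.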

The nature of assay [8]: qHTS assay to identify small molecule agonists of the AP-1 signaling pathway (AID 1159526; calls by dose curve).
The target in assay [9] is Retinoic acid receptor RXR-alpha (Homo sapiens) (UniProt P19793). The assay can be described thus: qHTS assay to identify small molecule agonists of the RXR signaling pathway (AID 1159527; calls by dose curve; note: nearly all actives have a fitted effect of over 35% in size). In short, it runs like this: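 Beta-lactamase reporter assay, agonist format. Engineered HEK 293T line, charcoal-stripped FBS at 2%, overnight (16 hr) exposure, fluorescence at 460 and 530 nm after 405 nm excitation.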
Chain of Retinoic acid receptor RXR-alpha (Homo sapiens) (P19793 whole entry, looked up): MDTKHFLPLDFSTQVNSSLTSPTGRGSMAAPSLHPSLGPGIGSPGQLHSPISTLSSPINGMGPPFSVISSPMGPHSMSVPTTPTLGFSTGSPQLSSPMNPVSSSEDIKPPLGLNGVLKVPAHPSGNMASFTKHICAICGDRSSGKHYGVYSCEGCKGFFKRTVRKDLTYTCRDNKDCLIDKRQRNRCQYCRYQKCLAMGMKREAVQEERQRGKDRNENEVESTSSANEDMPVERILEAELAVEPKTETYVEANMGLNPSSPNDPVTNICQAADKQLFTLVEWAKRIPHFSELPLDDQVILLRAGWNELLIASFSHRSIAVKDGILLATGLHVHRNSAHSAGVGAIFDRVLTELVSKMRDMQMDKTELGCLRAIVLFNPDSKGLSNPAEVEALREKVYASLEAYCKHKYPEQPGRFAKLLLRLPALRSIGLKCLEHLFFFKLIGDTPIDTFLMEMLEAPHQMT

Assay [10] can be described thus: qHTS assay to identify small molecule agonists of the RXR signaling pathway - cell viability counter screen (AID 1159529). The method in brief: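 Same-well viability check after the LiveBLAzer FRET read: CellTiter-Glo added, luminescence measured after 30 min at room temperature. Reporter HEK 293T cells had been treated with compounds for 16 hr following a 5 hr preincubation.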

Assay [11] in a line: qHTS assay to identify small molecule antagonists of the retinoid acid receptor (RAR) signaling pathway - cell viability counter screen (AID 1159551). Note: nearly all actives have a fitted effect of over 35% in size. The method in brief:
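Cytotoxicity counter screen in C3RL4 cells: 6 h compound exposure with 1 uM retinol (final), viability from cellular ATP by luminescence.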

A short description of assay [12]: qHTS assay to identify small molecule antagonists of the estrogen related receptor (ERR) signaling pathway - cell viability counter screen (AID 1224818). Note: series mostly up to about 46 µM. The method in brief: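 Cells carrying the ERR pathway reporter were seeded and incubated for 6 hours before compound addition. After a 17.5-hour exposure at 37 C, live-cell protease activity was measured by CellTiter-Fluor fluorescence following 30 minutes of incubation.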

Assay [13] is described as follows: qHTS assay to identify small molecule antagonists of the estrogen related receptor signaling pathway with the pleiotropic PPARgamma coactivator (PGC) cell viability counter screen (AID 1224822; note: series mostly up to about 46 µM). In short, it runs like this: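 Seed PGC/ERR cells (2,000/well); incubate 6 h at 37 C/5% CO2; pin-transfer compounds in DMSO; incubate 17.5 h at 37 C; add CellTiter-Fluor; after 30 min read fluorescence.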

Assay [14] is described as follows: qHTS assay to identify small molecule agonists of the endoplasmic reticulum stress response signaling pathway (AID 1159516; active = well fitted activation curve with a large enough effect in the signal ratio in the repeat runs, not every such curve was filed as active; the % refers to the signal ratio). The method in brief:
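Tox21 10K library screened in quantitative HTS format on ESRE-bla HeLa cells, a beta-lactamase reporter under ER stress response element control; 5 hr treatment, FRET read.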

Assay [15] can be described thus: qHTS assay to identify small molecule antagonists of the retinoic acid receptor (RAR) signaling pathway (AID 1159552; note: nearly all actives have a fitted effect of over 50% in size). In short, it runs like this:
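Readout: luciferase luminescence, 30 min post-reagent at RT. Setup: C3RL4 RARE reporter cells, compounds plus retinol 1 uM final, 6 hr incubation at 37 C and 5% CO2.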

The nature of assay [16]: qHTS assay to identify small molecule agonists of the retinoic acid receptor (RAR) signaling pathway (AID 1159553). Note: potency is the fitted concentration of half-maximal effect. In short, it runs like this:
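Agonist activity was scored in C3RL4 cells bearing a retinoic acid response element luciferase construct. Cells were treated with compounds for 6 hr at 37 C, and luciferase signal was measured as luminescence.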

Assay [17] is described as follows: qHTS assay to identify small molecule antagonists of the estrogen related receptor (ERR) signaling pathway (AID 1224819). The method in brief:
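Compounds dissolved in DMSO were pin-transferred onto ERR cells that had been plated 6 h earlier, and cells were then incubated 18 h at 37 C; signal was luciferase luminescence via One-Glo.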

Assay [18] is described as follows: qHTS assay to identify small molecule agonists of the estrogen related receptor (ERR) signaling pathway (AID 1224820). In short, it runs like this:
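ERR reporter cells (NTP line) plated 2,000/well, incubated 6 h at 37 C/5% CO2, then pinned with compounds in DMSO and held 18 h at 37 C. One-Glo added; luminescence read after 30 min at room temperature.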

Assay [19] relates to estrogen-related receptor alpha (ERRalpha) with PGC-1alpha coactivator, human. The assay can be described thus: qHTS assay to identify small molecule antagonists of the estrogen related receptor signaling pathway with the pleiotropic PPARgamma coactivator (PGC) (AID 1224821; calls by dose curve). In short, it runs like this: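 Cells engineered for PGC/ERR signalling (line from NTP) were plated 6 h at 37 C/5% CO2, then exposed to DMSO-dissolved compound for 18 h at 37 C. Luciferase activity was read by One-Glo luminescence after 30 min at room temperature.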

Records with an inconclusive call do not appear. Values without a mark were called inactive. Active and inactive are the calls of the source. Unless noted, calls come from the whole dose curve; as a rule, active = well fitted curve in the direction sought with a large enough effect in the repeat runs; inconclusive = weak or mixed curves; inactive = no such curve, though single readings can be large; an effect the other way counts as inactive or inconclusive.

Regarding `Cc1cc(C(C)(C)C)c(O)c(C)c1CC1=NCCN1`, the Potency result in assay [1], in assay [4] and in assay [9] was “inactive” each time. The result in assay [2], in assay [3], in assay [5], in assay [6], in assay [7] and in [8] was inactive. The call in assay [10], in assay [11], in assay [12] and in assay [13] was inactive.

For `C=CC(OCC)OCC`, the Potency result in assay [1], in [4] and in assay [9] was “inactive” each time. The compound was classed as inactive in [2], in assay [14], in assay [5], in assay [6], in assay [7] and in assay [8]. Also, the compound was called inactive in [11] and in assay [15].

As for `CCCCCCCCOS(=O)(=O)O`, the Potency entry in assay [1], in [4] and in [9] was “inactive” in each case. The compound was classed as inactive in [2], in assay [3], in [14], in [5], in assay [6] and in assay [7]. Moreover, the outcome in [8], in assay [10] and in assay [11] was inactive.

In the case of `C[C@@H](Oc1ccc(CNC(=O)c2cccnc2Oc2ccc3c(c2)OCO3)c(F)c1)C(=O)O`, the Potency entry in assay [1], in [4] and in assay [9] was “inactive” throughout. In addition, the call in assay [2], in assay [3], in assay [14], in assay [5], in assay [6] and in assay [7] was inactive. Besides, the result in assay [8], in assay [10] and in assay [11] was inactive.

As to `O=C(c1ccc(O)cc1)c1ccc(O)c(O)c1O`, the Potency entry in [1], in assay [4] and in assay [9] was “inactive” throughout. The compound was called inactive in assay [2], in assay [3], in assay [14], in [5], in assay [6] and in [7]. The call in [8], in assay [10], in [11] and in assay [15] was inactive.

`CCCC(=O)C(C)=O`: the Potency result in assay [1], in [4] and in assay [9] was “inactive” each time. Further, the call in [2], in assay [14], in [5], in [6], in [7] and in assay [8] was inactive. The compound was classed as inactive in [10] and in assay [11].

As to `CCCCCCOC(=O)CC`, the Potency result in [1], in [4] and in [9] was “inactive” in each case. Also, the result in [3], in assay [14], in assay [5], in [6], in assay [7] and in assay [8] was inactive. Further, the compound was classed as inactive in assay [10] and in assay [11].

In the case of `CCOCCOC(=O)/C=C/c1ccc(OC)cc1`, the Potency result in assay [1], in assay [4] and in [9] was “inactive” each time. Moreover, the compound was classed as inactive in assay [2], in assay [3], in assay [5], in [6], in assay [7] and in [8]. The compound was classed as inactive in [10], in [11] and in [15]. Also, the Potency in [16] is 33.5 µM (active).

`NCCS`: the Potency result in assay [1], in [4] and in assay [9] was “inactive” throughout. Moreover, the compound was classed as inactive in [2], in assay [3], in assay [14], in [5], in assay [6] and in assay [7]. Further, the call in assay [8], in assay [10], in [11], in assay [12], in [17] and in assay [18] was inactive. In addition, the outcome in assay [19] and in assay [13] was inactive.

Turning to `O=C1c2ccccc2C(=O)c2cc(S(=O)(=O)O)ccc21`, the Potency entry in [1], in assay [4], in [9] and in assay [16] was “inactive” throughout. Moreover, the result in [2], in [3], in assay [14], in assay [5], in assay [6] and in assay [7] was inactive. Also, the call in [8], in [11] and in [15] was inactive.

As to `CC(C)C(=O)OCCc1ccccc1`, the Potency entry in assay [1], in assay [4], in assay [9] and in [16] was “inactive” in each case. The compound was classed as inactive in assay [2], in assay [3], in assay [14], in assay [6], in [7] and in [8]. Also, the result in assay [10], in assay [11] and in [15] was inactive.

For the compound `Nc1nnc(-c2cccc(Cl)c2Cl)c(N)n1`, the Potency entry in assay [1], in assay [4] and in assay [9] was “inactive” each time. For the same compound, the compound was classed as inactive in assay [2], in assay [3], in assay [14], in assay [5], in assay [6] and in [7]. Further, the compound was called inactive in assay [8], in assay [10], in assay [11], in assay [12] and in [13].

For `O=C(CCNNC(=O)c1ccncc1)NCc1ccccc1`, the Potency result in assay [1], in assay [4] and in assay [9] was “inactive” throughout. Moreover, the outcome in assay [2], in assay [14], in assay [5], in assay [6], in assay [7] and in assay [8] was inactive. Further, the result in assay [11], in assay [12] and in [13] was inactive.

Consider `CCCCCCCCSCC`, for which the Potency entry in assay [1], in [4] and in assay [9] was “inactive” in each case. The call in assay [3], in assay [14], in assay [5], in assay [6], in [7] and in assay [8] was inactive. Moreover, the result in [10] and in [11] was inactive.

On to `C=C(C)C(=O)OCc1ccccc1`, for which the Potency entry in assay [1], in [4] and in assay [9] was “inactive” each time. The compound was called inactive in assay [2], in assay [14], in assay [5], in assay [6], in assay [7] and in assay [8]. Also, the outcome in assay [10] and in assay [11] was inactive.

Turning to `O=C(NCCN1CCOCC1)c1ccc(Cl)cc1`, the Potency result in assay [1], in assay [4] and in assay [9] was “inactive” each time. Besides, the outcome in assay [14], in assay [5], in assay [6], in assay [7], in [8] and in [10] was inactive. For the same compound, the compound was classed as inactive in assay [15], in [12], in assay [17], in assay [19] and in assay [13].

The record behind these values is PubChem BioAssay (Tox21).
